Drawing on PubChem BioAssay (NCATS), this text covers Z-AUC for 10 compounds.

Calls of active or inactive are those of the source. Calls come from the whole dose curve.

A short description of the assay: qHTS drug screen for cell cycle checkpoint inhibitors in PARPi-resistant BRCA-mutant ovarian cancer cell lines. (AID 1963452). The settings on record: PEO1/OlaR viability, CellTiter-Glo luminescence, 96 h, stronger effect = lower value. A digest of the protocol:
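PEO1, PEO4 and PEO1/OlaR ovarian cancer cells, 600 per well, exposed 96 h at 37C to a dilution series. Viability read by CellTiter-Glo luminescence, normalized to DMSO and empty wells; activity summarized as Z-AUC.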

Setting [1] is: measured here: PEO1 parental Z-AUC.

On to `C=C1C[C@@]2(O)O[C@@]3(C[C@H]2C(C)C)[C@@H](C)CC[C@@H]13`, for which the Z-AUC is -0.318 (inactive). The Z-AUC under setting [1] was -0.38. Moreover, the Z-AUC (measured here: PEO4 Z-AUC) is -0.147.
As to `CC(C)N(CCCNC(=O)Nc1ccc(C(C)(C)C)cc1)C[C@H]1O[C@@H](n2ccc3c(N)ncnc32)[C@H](O)[C@@H]1O`, the Z-AUC was -0.352 (inactive). Also, the Z-AUC under setting [1] was -0.286. Further, for the setting “measured here: PEO4 Z-AUC”, the Z-AUC is -0.377.
Take `O=C1NC(=O)/C(=C/c2cccc(C(F)(F)F)c2)S1`: the Z-AUC is 0.536 (inactive). Further, the Z-AUC under setting [1] was found to be 0.151. Also, the Z-AUC (measured here: PEO4 Z-AUC) is 0.0196.
Take `Nc1ncnc2c1C(=O)N(c1ccc(C3CCC(CC(=O)O)CC3)cc1)CCO2` (stereo not given): the Z-AUC is 0.276 (inactive). Besides, the Z-AUC under setting [1] amounted to 0.0726. Moreover, the Z-AUC (measured here: PEO4 Z-AUC) is 0.138.
`Cc1cccc(-c2nn3c(c2-c2ccnc4ccc(C(N)=O)cc24)CCC3)n1`: the Z-AUC was 1.11 (inactive). For the same compound, the Z-AUC under setting [1] stood at 0.368. Besides, for the setting “measured here: PEO4 Z-AUC”, the Z-AUC was 0.508.
Taken in the same sequence, the figures for `Cc1noc2c1-c1ccccc1C(c1ccc(Cl)cc1)=N[C@H]2CC(N)=O` were -0.193 (inactive), -0.00939 and -0.463.
In the case of `C[C@@H]1O[C@@H](O[C@@H]2\C=C/C=C\C=C/C=C\C[C@H](C)OC(=O)/C=C\[C@H]3O[C@@H]3C[C@H](O)C[C@]3(O)C[C@@H](O)[C@@H](C(=O)O)[C@H](C2)O3)[C@H](O)[C@H](N)[C@@H]1O`, the Z-AUC is 1.98 (inactive). In addition, the Z-AUC under setting [1] is 1.57. The Z-AUC (measured here: PEO4 Z-AUC) is 1.97.
`COc1cccc2c1c(O)c(C(=O)N(C)c1ccc(C(F)(F)F)cc1)c(=O)n2C`: the Z-AUC is 0.835 (inactive). Further, the Z-AUC under setting [1] worked out at 0.409. Also, the Z-AUC (measured here: PEO4 Z-AUC) came out at 0.643.
Regarding `O=C(/C=C/C=C/c1ccc2c(c1)OCO2)N1CCCCC1`, the Z-AUC was 1.54 (inactive). Besides, the Z-AUC under setting [1] came out at 1.2. For the same compound, the Z-AUC (measured here: PEO4 Z-AUC) was determined as 2.18.
In the same order, the values of `Cc1ccccc1-n1nc(-c2c(-c3ccc(F)cc3)nn3c2NC[C@@H](CO)C3)ccc1=O` are 0.0215 (inactive), 0.2 and 0.209.
